Experimental findings from PubChem BioAssay (NCATS) are described below.

Assay [1] addresses Cellular tumor antigen p53 (Homo sapiens) (UniProt P04637). Put plainly: Primary qHTS for small molecule compounds that upregulate eGFP-tagged delta133p53alpha (in N-terminal) cells. (AID 2060322). Further: nearly all actives have a fitted effect of over 75% in size. Further: potency means the concentration at half of the fitted maximal effect.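 On activation: series mostly up to about 56 µM; 0% = DMSO vehicle and 100% = reference activator.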 Conditions: NCI-H358 eGFP-delta133p53alpha fluorescence, 24 h; activation: stronger effect = higher value. In a few lines: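 NCI-H358 cells pre-induced 24 h with 10 ng/ml doxycycline to express N-terminal eGFP-delta133p53alpha, then dosed 24 h at 37C without doxycycline; fixed, Hoechst-stained, GFP intensity by laser scanning cytometry, normalized to DMSO (0%) and 57.5 uM 5-azacytidine (100%).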

For assay [2], the target named is Aldehyde dehydrogenase, mitochondrial (Homo sapiens) (UniProt P05091). Put plainly: qHTS for Inhibitors of the Aldehyde Dehydrogenase Family (ALDH2) Confirmatory screens (AID 2061303; active means well fitted inhibition curve with a large enough effect; title and protocol of this record describe different tests; further: on the % scale 0 is the no-effect control and ±100 the full control effect; nearly all actives have a fitted effect of over 45% in size).
Assay [3] has the same target. Put plainly: qHTS for Inhibitors of the Aldehyde Dehydrogenase Family (ALDH2) Primary screen (AID 2061308). Further: nearly all actives have a fitted effect of over 55% in size. Further: potency means the concentration at half of the fitted maximal effect.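 On activity change, negative = inhibition: plate controls were vehicle for no effect and reference inhibitor for full effect.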 On the technique in general: Quantitative high-throughput screening tests each substance at several concentrations.
Assay [4] deals with Retinaldehyde dehydrogenase 3 (Homo sapiens) (UniProt P47895). In words: qHTS for Inhibitors of the Aldehyde Dehydrogenase Family (ALDH1A3) Confirmatory screens (AID 2061311). Further: nearly all actives have a fitted effect of over 60% in size. Further: potency means the concentration at half of the fitted maximal effect. On activity change, negative = inhibition: on the % scale 0 is the no-effect control and ±100 the full control effect.
The target is the same in assay [5]. In words: qHTS for Inhibitors of the Aldehyde Dehydrogenase Family (ALDH1A3) Validation screen (AID 2061312). Further: nearly all actives have a fitted effect of over 45% in size. Further: potency means the concentration at half of the fitted maximal effect. On activity change, negative = inhibition: on the % scale 0 is the no-effect control and ±100 the full control effect.
Assay [6] shares this target. Put plainly: qHTS for Inhibitors of the Aldehyde Dehydrogenase Family (ALDH1A3) Primary screen (AID 2061315).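 Further: plate controls were DMSO vehicle for no effect and reference inhibitor for full effect.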
In assay [7] the target is Aldehyde dehydrogenase 1A1 (Homo sapiens) (UniProt P00352). Put plainly: qHTS for Inhibitors of the Aldehyde Dehydrogenase Family (ALDH1A1) Confirmatory screens (AID 2061316). Further: nearly all actives have a fitted effect of over 65% in size. Further: potency means the concentration at half of the fitted maximal effect. On activity change, negative = inhibition: on the % scale 0 is the no-effect control and ±100 the full control effect.
A short description of assay [8]: qHTS for Inhibitors of the Aldehyde Dehydrogenase Family (ALDH1A2, ALDH1A3, ALDH2, ALDH3A1) (AID 2061307). Further: nearly all actives have a fitted effect of over 50% in size. On activity change, negative = inhibition: on the % scale 0 is the no-effect control and ±100 the full control effect.
Assay [9] has as its target Retinal dehydrogenase 2 (Homo sapiens) (UniProt O94788). Put plainly: qHTS for Inhibitors of the Aldehyde Dehydrogenase Family (ALDH1A2) Confirmation screens (AID 2061314). Further: nearly all actives have a fitted effect of over 65% in size. Further: potency means the concentration at half of the fitted maximal effect.
A short description of assay [10]: BET inhibitor-based combinations targeting novel dependencies in MECOM-rearranged (r) AML: OCI-AML3 cell line (AID 2202232). Further: nearly all actives have a fitted effect of over 35% in size. Further: potency means the concentration at half of the fitted maximal effect. Conditions: Potency: OCI-AML3 viability. In a few lines:
(§1)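 A 48 hr incubation preceded viability reading by CellTiter-Glo, with 15 min room-temperature development. Dose series had 11 points; normalization used DMSO and empty wells; AUC was computed and mean-centered per line as Z-AUC.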

A short description of assay [11]: BET inhibitor-based combinations targeting novel dependencies in MECOM-rearranged (r) AML: MV-4-11 cell line (AID 2202233). Further: nearly all actives have a fitted effect of over 45% in size. Further: potency means the concentration at half of the fitted maximal effect. In a few lines:
(§2)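 Each compound is tested in an 11-point concentration series against 500 seeded cells/well for 48 hr. The luminescent viability signal is normalized to DMSO and blank wells, then reduced to AUC and a cell-line-centred Z-AUC.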

A short description of assay [12]: BET inhibitor-based combinations targeting novel dependencies in MECOM-rearranged (r) AML: HNT-34 cell line (AID 2202234). Further: nearly all actives have a fitted effect of over 35% in size. Further: potency means the concentration at half of the fitted maximal effect. Summed up:
as §2

Assay [13] can be described thus: BET inhibitor-based combinations targeting novel dependencies in MECOM-rearranged (r) AML: UCSD-AML1 cell line (AID 2202235). Further: nearly all actives have a fitted effect of over 40% in size. Further: potency means the concentration at half of the fitted maximal effect. In a few lines:
as §2

Assay [14] can be described thus: BET inhibitor-based combinations targeting novel dependencies in MECOM-rearranged (r) AML: AML-191 cell line (AID 2202236; further: nearly all actives have a fitted effect of over 35% in size; further: potency means the concentration at half of the fitted maximal effect). Summed up: as §1
Assay [15] in a line: BET inhibitor-based combinations targeting novel dependencies in MECOM-rearranged (r) AML: SET-2 cell line (AID 2202231). Further: nearly all actives have a fitted effect of over 35% in size. Further: potency means the concentration at half of the fitted maximal effect.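 On viability: plate controls were DMSO treated cells for no effect and wells without cells for full effect.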 Conditions: SET-2 AML cells viability, CellTiter-Glo luminescence, 48 h; viability: stronger effect = lower value, concentration not given here. Summed up: as §1
(ATP-based viability assays read luminescence as a measure of living cells.)

Assay [16] in a line: BET inhibitor-based combinations targeting novel dependencies in MECOM-rearranged (r) AML: AML-194 cell line (AID 2202237; further: nearly all actives have a fitted effect of over 40% in size; further: potency means the concentration at half of the fitted maximal effect). In a few lines: as §1

Where “and” joins values, the source holds several entries; their conditions need not be identical. Equal values may be shown once. Results filed as inconclusive are left out. Values without a mark were called inactive. Calls of active or inactive are those of the source. Unless noted, the call rests on the fitted dose curve; in most records, active means well fitted curve in the direction sought with a large enough effect; inconclusive means small, poorly fitted or top-dose-only effect, or another doubt; inactive means no such curve, though single readings can be large; an effect the other way counts as inactive or inconclusive.

For orientation: viability means a read-out of living cells in per cent, often relative to untreated cells.

Cellular tumor antigen p53 (Homo sapiens), sequence (P04637 whole entry, looked up): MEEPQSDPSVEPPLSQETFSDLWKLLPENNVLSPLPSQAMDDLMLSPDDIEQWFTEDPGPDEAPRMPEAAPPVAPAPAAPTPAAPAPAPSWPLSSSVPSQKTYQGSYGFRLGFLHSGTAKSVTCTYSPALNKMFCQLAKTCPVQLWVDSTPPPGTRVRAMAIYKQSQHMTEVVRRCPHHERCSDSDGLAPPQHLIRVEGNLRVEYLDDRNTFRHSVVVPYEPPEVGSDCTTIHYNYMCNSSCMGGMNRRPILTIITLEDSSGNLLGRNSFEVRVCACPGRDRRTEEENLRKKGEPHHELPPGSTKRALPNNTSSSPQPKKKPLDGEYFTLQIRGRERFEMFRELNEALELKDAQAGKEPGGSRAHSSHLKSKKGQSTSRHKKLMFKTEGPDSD

For the compound `C=CC(=O)N1CCN(C(=O)CNc2cc(-c3ccccc3Cl)c(Cl)cc2OC)CC1`, the activation in assay [1] is 8.59%. Further, the Potency entry in [2], in assay [3], in [4], in [5], in [6] and in assay [7] was “inactive” each time.

On to `COCCN(C(=O)c1cc(OC)c(OC)c(OC)c1)c1nc(-c2ccccc2)cs1`, for which the activation in assay [1] was 19.1%. The Potency entry in [2], in assay [8], in [4], in assay [9] and in assay [7] was “inactive” each time.

With `O=C(CCCCCCC(=O)Nc1ccccc1)NO`, in assay [1], the activation was 17.7% and 26.7%. The Potency result in assay [2], in assay [3], in [4], in assay [9] and in [7] was “inactive” in each case. The Potency is 22.4 µM (active) in assay [5], 1.86 µM (active) in assay [10] and 0.742 µM (active) in assay [11].

With `O=C1NC(=O)C(c2cn(-c3ccccc3)nc2-c2ccc(F)cc2)N1` (configuration not stated), in assay [1], the activation is 4.33%. Further, the Potency result in assay [2], in [3], in [4], in assay [9], in [6] and in assay [7] was “inactive” throughout.

For `Nc1ccccc1NC(=O)c1ccc(CNC(=O)OCc2cccnc2)cc1`, the activation in [1] was 3.28%. For the same compound, the Potency entry in assay [2], in assay [3], in assay [4], in assay [5], in assay [9] and in assay [6] was “inactive” throughout. In addition, the Potency result in assay [7] was “inactive”. The Potency in [10] was 2.35 µM (active); in assay [12], 2.35 µM (active); in assay [13], 1.66 µM (active); in [14] it was 2.63 µM (active).

Regarding `CC[C@H](CO)Nc1nc(NCc2ccc(-c3ccccn3)cc2)c2ncn(C(C)C)c2n1`, the Potency in [1] was 0.536 µM (active). Further, the Potency entry in assay [2], in [8], in assay [6] and in assay [7] was “inactive” in each case.

On to `COc1ccc(-c2cc3onc(-c4ccncc4)c3c(=O)n2C)cc1`, for which, in assay [1], the activation was -6.68%. The Potency entry in assay [2], in assay [8], in assay [6] and in assay [7] was “inactive” throughout.

Turning to `O=C(C1CCCCC1)N(CCN1CCN(c2ccccc2O)CC1)c1ccccn1`, the activation in assay [1] was -3.34%. For the same compound, the Potency entry in assay [2], in assay [8] and in assay [9] was “inactive” in each case. Also, in assay [7], the Potency was 11.3 µM (active).

Turning to `Cc1ccc(CN2CCNCC2)cc1NC(=O)CNc1ccc(F)c(F)c1`, in assay [12], the Potency result was “inactive”.

As to `Cn1cc(-c2ccncc2)c(-c2ccc(OCc3ccc4ccccc4n3)cc2)n1`, the Potency in [12] was 23.5 µM (active).

With `O=C(Nc1ccc(S(=O)(=O)C(F)(F)F)cc1)C1=CCN(c2ncccc2C(F)(F)F)CC1`, the activation in [1] was -1.91%. Besides, the Potency entry in assay [8] and in [6] was “inactive” throughout. In [3], the Potency is 25.1 µM (active).

Consider `Cc1cc(C)c2c(N)c(C(=O)NCc3ccc(Cl)cc3)sc2n1`, for which the activation in [1] is 13.4%. In addition, the Potency in assay [8] is 1.12 µM (active); in [7], 14.2 µM (active). Moreover, the Potency entry in assay [3] and in assay [6] was “inactive” throughout.

For `O=C(c1c(F)ccc(NS(=O)(=O)N2CC[C@@H](F)C2)c1F)c1c[nH]c2ncc(-c3cnc(C4CC4)nc3)cc12`, the activation in assay [1] is 17%. The Potency in assay [8] was 22.4 µM (active); in assay [15] it was 16.6 µM (active); in assay [11], 18.6 µM (active); in assay [12] it was 5.9 µM (active). The Potency entry in assay [3], in assay [9] and in assay [6] was “inactive” each time.

For the compound `CN(C)c1ccc(NC(=O)NS(=O)(=O)c2ccc(Cl)cc2)cc1`, in [1], the activation was -1.67%. The Potency in assay [8] was 6.34 µM (active); in [4], 2.83 µM (active); in [9], 10.1 µM (active); in assay [7], 7.98 µM (active).

Regarding `Cc1cc(Nc2ccc(NC(=O)c3ccc(Nc4ccnc5ccccc45)cc3)cc2)nc(N)n1`, in assay [1], the Potency is 10.9 µM (active). Moreover, the Potency entry in assay [8], in assay [3], in assay [5] and in [6] was “inactive” throughout.

`O=C(O)c1ccccc1C(=O)Nc1ccc(-c2ccccc2)cc1`: the activation in assay [1] is -8.49% and 5.67%. Moreover, the Potency result in assay [8], in [3], in assay [6], in assay [11], in [12] and in [13] was “inactive” in each case. In addition, the Potency entry in assay [14] was “inactive”. Besides, the activity change, negative = inhibition in assay [4] is -21.1% [at 0.0073 µM]. For the same compound, the Potency in assay [9] is 10.1 µM (active). Besides, the viability in assay [15] was 116%.

In the case of `COc1ccc(CCO[C@@H]2O[C@H](CO[C@H]3OC[C@](O)(CO)[C@H]3O)[C@@H](OC(=O)/C=C/c3ccc(O)c(O)c3)[C@H](O[C@@H]3O[C@@H](C)[C@H](O)[C@@H](O)[C@H]3O)[C@H]2O)cc1OC`, the activation in assay [1] was 16%. Also, the Potency entry in assay [8], in [3] and in assay [9] was “inactive” each time.

With `COc1ccc(CNC(=O)Nc2ncc([N+](=O)[O-])s2)cc1`, the Potency in [1] was 33.8 µM (active); in assay [8] it was 3.16 µM (active); in assay [4], 14.2 µM (active); in assay [9], 12.7 µM (active); in [11], 18.6 µM (active); in assay [12], 20.9 µM (active). Moreover, the Potency in [14] is 23.5 µM (active); in assay [16], 26.3 µM (active). The Potency result in [3] and in [6] was “inactive” each time.

Consider `COC(=O)C1=COC(OC2OC(CO)C(O)C(O)C2O)C2C(COC(=O)/C=C/c3ccc(O)c(O)c3)C(O)C(O)C12` (configuration not stated), for which the activation in assay [1] is -6.25%. Also, the Potency result in [8], in assay [3], in assay [9] and in [7] was “inactive” throughout.

Regarding `O=C(NCc1ccc(S(=O)(=O)c2cc(F)cc(F)c2)cc1)c1ccc2nccn2c1`, in assay [1], the activation is 17.2%. The results for the Potency in assay [8] and in assay [7] were 10.1 µM (active) and 11.3 µM (active), respectively. Besides, the Potency result in [3], in assay [5], in assay [9] and in assay [6] was “inactive” in each case.

As to `Cc1cc(C)c2c(c1)C(N(Cc1cc(C(F)(F)F)cc(C(F)(F)F)c1)c1nnn(C)n1)CCCN2CC1CCC(C(=O)O)CC1` (configuration not stated), the activation in [1] is 26.7%. Besides, the Potency entry in assay [8] and in [3] was “inactive” throughout. In addition, the Potency was 2.82 µM (active) in assay [5] and 20.1 µM (active) in assay [9].

Turning to `Cc1c(Cc2ccc3ccccc3n2)c2cc(F)ccc2n1CC(=O)O`, in assay [1], the activation is -10%. Moreover, in assay [8], the Potency was 3.18 µM (active). The Potency entry in assay [3] and in assay [6] was “inactive” throughout.

With `Clc1ccc2ncc(-c3cccc(NC4CNC4)n3)n2c1`, the activation in assay [1] is 11%. Besides, the Potency entry in assay [8], in assay [3], in assay [4], in [6], in [10] and in [11] was “inactive” each time. The Potency result in assay [12], in [14] and in assay [16] was “inactive” throughout. Further, the viability in assay [15] was 115%.
